Experimental data reported in the supplement of paper PMC6555819.

Experiments:
Assay in all cases: PBM binding z-score (relative to random genomic background probes); higher = stronger binding; sequences stand for … in GC…GCGATTGACAGCGTAGAATGAAGG
[1] = tested on: RARb homodimer (NR concentration 270 nM)
Outline: (§1)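 Probes were double-stranded and carried 34-nt variable regions with direct-repeat seeds, single-nucleotide variants, half-site ablations and random human genomic background sequences, printed on custom Agilent 4×180K protein-binding microarrays. Arrays were incubated 1 h with ligand-free nuclear receptor dimers in PBS pH 7.4, 2% milk, 0.02% Triton X-100, 1 mM DTT, 0.2 mg/mL BSA and 0.4 mg/ml salmon testes DNA. Antibodies against each partner (one per run) detected binding, and scanned fluorescence was regression-normalized. Binding z-scores use the random background probes as reference.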

[2] = tested on: RARg:RXRa (NR concentration 270 nM, RXRa partner concentration 90 nM)
Outline: as §1

[3] = tested on: RARg homodimer (NR concentration 270 nM)
Outline: as §1

[4] = tested on: RXRa DBDmut IVT, anti-RXR (DBD mutation: RXRa K156A/R161A, NR concentration 90 nM)
Outline: as §1

[5] = tested on: RXRa homodimer (NR concentration 180 nM)
Outline: as §1

[6] = tested on: THRa:RXRa (NR concentration 90 nM, RXRa partner concentration 90 nM)
Outline: as §1

[7] = tested on: THRa homodimer (NR concentration 90 nM)
Outline: as §1

[8] = tested on: VDR homodimer (NR concentration 270 nM)
Outline: as §1

| Sequence | PBM binding z-score [1] | PBM binding z-score [2] | PBM binding z-score [3] | PBM binding z-score [4] | PBM binding z-score [5] | PBM binding z-score [6] | PBM binding z-score [7] | PBM binding z-score [8] |
| --- | --- | --- | --- | --- | --- | --- | --- | --- |
| TCTTGTAGATCATCAGGTTAAGAAAGCTGGCCAA | 0.398 | 0.0917 | -0.23 | 0.859 | 0.451 | 0.929 | 0.613 | 0.0246 |
| CCTTACGGGTCACTGACAGGTTAGAGCATTTGGA | 3.12 | 5.7 | 4.77 | 1.55 | 5.51 | 2.68 | 0.0773 | 0.83 |
| GATACAGGGTCCGCTAGAGGCCAGAGTATGGAAA | 0.0694 | 0.628 | 0.211 | -0.114 | -0.246 | 0.0317 | -1.09 | -0.148 |
| TCTGCTAGGTCAGTTGGTCAGCTACCGAGCTGCC | 2.77 | 2.45 | 3.07 | 0.34 | 0.83 | 1.22 | -0.00528 | -0.907 |
| CGACAAAGTTCAACTAAGGTAACGTAAAGCACGC | 4.21 | 5.63 | 6.69 | 4.18 | 4.41 | 5.06 | 1.57 | 3.79 |
| AATACAGGGTCGTCGTAGGCCAGAGTACGCACAG | 1.42 | 2.13 | 1.29 | 1.76 | 2.81 | 3.4 | 0.245 | 1.78 |
| GCTGCTAAGTCAACTGATGGTCAGCTAAAGCTCG | 0.11 | 0.204 | -0.211 | 0.184 | -0.0847 | -0.519 | -1.1 | -1.02 |
| CCGACTGAGGCAGAAAGGTTACCATACCATCCGG | 2.04 | 1.26 | 0.925 | -0.0333 | 1.87 | 1.06 | -0.0968 | -0.0311 |
| ACTAGTTGGTCAGCTGAGGTCAGACACAATTCGG | 3.88 | 2.85 | 3.57 | 0.548 | 2.51 | 4.56 | 3.42 | 1.76 |
| TCATATAGGTACTACAGGTGAAAGTCGGCATCTA | 0.25 | 0.654 | 0.428 | 1.33 | 0.935 | 0.692 | -0.00751 | 0.023 |
| ACTAGCAGGCCAAGTTTGGGCCACTCAAACAAAG | 0.113 | 0.0368 | 0.111 | -0.286 | -0.539 | 0.356 | -0.681 | -0.556 |
| AGAACGAGGGCACGCTGAGTTGATAGAAGAGTAG | 1.17 | 1.97 | 2.31 | 1.83 | 1.29 | 1.91 | -0.0196 | 1.72 |
| TCATATAGGTAAAAGATGAAAGTCGGTGTGGTAA | -0.433 | 0.301 | 0.223 | 1.73 | 0.923 | 0.0309 | 0.103 | -0.0575 |
| CCGAGTAGGTTATGGGGCGTTCAGGCAACGGTGA | 0.761 | 0.491 | 0.0403 | -0.298 | 0.251 | 0.608 | 0.402 | 0.062 |
| CAAACTAGGTCAAGAAAGGTCAAAGTCGAATGAC | 5.71 | 7.33 | 7.9 | 1.95 | 7.67 | 4.9 | 1.79 | 3.03 |
| CCTAGTTGGTCATGGTCACACACGCTATAGGTAC | 1.56 | 1.06 | 1.54 | 0.565 | 0.699 | 0.458 | 0.619 | 0.905 |
| CAAACTAGGTCAAAGGTCGAAGTCGAGCCAACCA | 3.9 | 7.26 | 5.75 | 2.51 | 8.7 | 4.01 | 0.604 | 1.73 |
| ATCGAAAGGTCGAAGGCGAGTATACCCACCCGAA | 2.23 | 3.79 | 3.68 | 0.777 | 3.64 | 1.75 | -0.359 | 0.879 |
| GCGACTGGGGCAAAGCAAGTTACCATAAGGTTGG | 0.158 | 0.0953 | 0.244 | -0.247 | 0.26 | 0.526 | -0.346 | -0.341 |
| TCATATAGGTAAACAGGTGAAGGTCCGTAAGTTA | 0.91 | 0.737 | 0.389 | 1.36 | 0.85 | 0.707 | 0.377 | 0.32 |
| TCTATTACTTGAAGGGCAACCGACGAGTCCGTTT | 1.51 | 0.815 | 0.75 | 1.72 | 0.98 | 0.289 | 0.362 | 1.46 |
| GGAACGAGGGCAAAGTTGATATCATCTGTCGACG | 1.26 | 2.14 | 1.97 | 2.81 | 1.96 | 1.32 | 0.0109 | 1.29 |
| CAAACTAGGTCAAGAGGGCAAAGTCCGCTTCCCG | 4.13 | 5.73 | 5.4 | 1.86 | 4.07 | 3.04 | 1.03 | 1.78 |
| CCTAGTTGGTCACGGTCACACACGCTATAGGTAC | 2.79 | 1.84 | 2.25 | 1.13 | 0.982 | 1.05 | 1.4 | 0.987 |
| ACTATAAGTTGAGACGAGGGCAACCGATAGGTTG | 1.57 | 1.19 | 1.21 | 0.723 | 0.925 | 3.73 | 0.194 | 1.39 |
| CCTACTGGGCCATCAGGTCATTGAAATCAACGTT | 2.46 | 1.85 | 2.14 | 0.155 | 1.18 | 3.07 | 2.88 | 1.02 |
| ATATGTAGATTAAGGGTCATTCAGGTTGGTTCGC | 3.42 | 3.56 | 2.52 | 2.22 | 4.48 | 3.17 | 1.19 | 4.19 |
| CGGACTAGGTCAAGGACAGTGAATCTCCGCACGC | 2.94 | 3.54 | 4.28 | 1.29 | 2.33 | 2.8 | 2.06 | -0.118 |
